Experimental findings from PubChem BioAssay (EPA / NIEHS) are described below.

The source made the active and inactive calls. Rule for the calls: active = hit-call score of the fitted dose curve at least 0.9, where 1 is the maximum; inactive = score below 0.9.

Read-out in assay [1]: C-C motif chemokine 2 (Homo sapiens) (UniProt P13500)
Nature of the assay: BSK_KF3CT_MCP1: BioMAP Diversity Plus: KF3CT Assay for Monocyte Chemoattractant Protein 1 (MCP1/CCL2) Biomarker Activity (AID 2283073). The conditions noted are these: primary human keratinocytes with fibroblasts; actives raise or lower the signal. The method, boiled down: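 Human keratinocyte plus foreskin fibroblast primary co-culture exposed to chemical for 24 h. MCP-1 levels measured by ELISA. Bidirectional curve fitting relative to DMSO negative control as baseline.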

Read-out in assay [2]: Matrix Metallopeptidase 9 (MMP9), MMP9 (gene 4318)
Nature of the assay: BSK_KF3CT_MMP9: BioMAP Diversity Plus: KF3CT Assay for Matrix Metallopeptidase 9 (MMP9) Biomarker Activity (AID 2283074).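 For AC50: MMP9 protein level quantified by ELISA in the co-culture.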 The conditions noted are these: primary human keratinocytes with fibroblasts; actives raise or lower the signal. The method, boiled down:
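Values come from bidirectional fitting relative to DMSO of MMP-9 levels, which were measured by ELISA. Measurements were taken 24 h after chemical dosing of a keratinocyte and foreskin fibroblast co-culture.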

Read-out in assay [3]: urokinase plasminogen activator (uPA), PLAU (gene 5328)
The assay is described as follows: BSK_KF3CT_uPA: BioMAP Diversity Plus: KF3CT Assay for urokinase plasminogen activator (uPA) Biomarker Activity (AID 2283075). As to conditions: primary human keratinocytes with fibroblasts; actives raise or lower the signal. A digest of the protocol:
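Values derive from bidirectional fitting against DMSO controls. Keratinocyte/foreskin fibroblast co-cultures received chemical; 24 h later uPA was detected by ELISA, with SRB total-protein staining in parallel wells for overt cytotoxicity.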

Read-out in assay [4]: E-selectin (Homo sapiens) (UniProt P16581)
Nature of the assay: BSK_LPS_Eselectin: BioMAP Diversity Plus: LPS Assay for Eselectin Biomarker Activity (AID 2283077). The conditions noted are these: primary human HUVEC with PBMC; actives raise or lower the signal. The method, boiled down:
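Human umbilical vein endothelial cells co-cultured with peripheral blood mononuclear cells under LPS stimulation; E-selectin measured by ELISA 24 h after chemical dosing. Activity fitted bidirectionally against DMSO as negative control and baseline.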

Read-out in assay [5]: Interleukin-8 (IL8), CXCL8 (gene 3576)
The assay is described as follows: BSK_LPS_IL8: BioMAP Diversity Plus: LPS Assay for Interleukin-8 (IL8) Biomarker Activity (AID 2283078). As to conditions: primary human HUVEC with PBMC; actives raise or lower the signal. The method, boiled down: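 Human umbilical vein endothelial cells co-cultured with PBMC were stimulated with LPS; IL-8 levels were measured by ELISA 24 h after chemical dosing. Activity was fitted bidirectionally against DMSO as negative control and baseline.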

Assay [6] in a line: BSK_LPS_SRB: Viability Assessment in the BioMAP Diversity Plus: LPS Assay (AID 2283079).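 Note: total protein by sulforhodamine B absorbance as a cytotoxicity measure; measured one day after compound addition; fitted in both directions against DMSO so loss or gain of signal counts.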 As to conditions: primary human HUVEC with PBMC. The method, boiled down: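 Human umbilical vein endothelial cells co-cultured with PBMC (LPS system) were dosed for 24 h. Total protein was stained with 0.1% sulforhodamine B after 10% TCA fixation, read at 560 nm, and fitted bidirectionally against DMSO baseline.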

Read-out in assay [7]: Interleukin-1 alpha (IL1a), IL1A (gene 3552)
The assay is described as follows: BSK_LPS_IL1a: BioMAP Diversity Plus: LPS Assay for Interleukin-1 alpha (IL1a) Biomarker Activity (AID 2283080). The conditions noted are these: primary human HUVEC with PBMC; actives raise or lower the signal. A digest of the protocol: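 Human umbilical vein endothelial cells co-cultured with peripheral blood mononuclear cells were LPS-stimulated and exposed to test chemicals for 24 h. IL-1 alpha was quantified by ELISA, with bidirectional curve fitting against DMSO as the negative control and baseline.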

Read-out in assay [8]: Monocyte Chemoattractant Protein-1 (MCP1), CCL2 (gene 6347)
Nature of the assay: BSK_LPS_MCP1: BioMAP Diversity Plus: LPS Assay for Monocyte Chemoattractant Protein-1 (MCP1) Biomarker Activity (AID 2283081).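 For AC50: co-culture stimulated with LPS; secreted MCP-1 protein quantified by ELISA in culture supernatant.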 As to conditions: primary human HUVEC with PBMC; actives raise or lower the signal. A digest of the protocol:
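HUVEC plus PBMC co-culture (human primary cells, LPS system) exposed to test chemical for 24 h; MCP-1 measured by ELISA. Bidirectional curve fitting against DMSO baseline; parallel SRB total-protein staining flags overt cytotoxicity.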

Assay [9] is described as follows: BSK_LPS_PGE2: BioMAP Diversity Plus: LPS Assay for Prostaglandin E2 (PGE2) Biomarker Activity (AID 2283082).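 For AC50: secreted prostaglandin E2 measured by ELISA in LPS-stimulated co-culture.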 The conditions noted are these: primary human HUVEC with PBMC; actives raise or lower the signal. A digest of the protocol:
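PGE2 release measured by ELISA in an LPS-activated co-culture of human umbilical vein endothelial cells and peripheral blood mononuclear cells, read at 24 h post-dosing. DMSO served as baseline for bidirectional curve fitting.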

Read-out in assay [10]: Macrophage colony-stimulating factor (MCSF), CSF1 (gene 1435)
Nature of the assay: BSK_LPS_MCSF: BioMAP Diversity Plus: LPS Assay for Macrophage colony-stimulating factor (MCSF) Biomarker Activity (AID 2283083). As to conditions: primary human HUVEC with PBMC; actives raise or lower the signal. The method, boiled down:
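Human umbilical vein endothelial cells co-cultured with peripheral blood mononuclear cells were exposed to compound for 24 h. M-CSF levels were measured by ELISA, and bidirectional curve fitting used DMSO as the negative control and baseline.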

Read-out in assay [11]: Tissue Factor, F3 (gene 2152)
The assay is described as follows: BSK_LPS_TissueFactor: BioMAP Diversity Plus: LPS Assay for Tissue Factor Biomarker Activity (AID 2283084). The conditions noted are these: primary human HUVEC with PBMC; actives raise or lower the signal. The method, boiled down: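 Human umbilical vein endothelial cells co-cultured with peripheral blood mononuclear cells were dosed and stimulated with LPS. Cell-surface CD142 was quantified by ELISA at 24 h. Activity was fitted bidirectionally against DMSO baseline.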

Read-out in assay [12]: Tumor necrosis factor (Homo sapiens) (UniProt P01375)
Nature of the assay: BSK_LPS_TNFa: BioMAP Diversity Plus: LPS Assay for Tumour Necrosis Factor alpha (TNFa) Biomarker Activity (AID 2283085).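 For AC50: TNFa protein level quantified by ELISA in the co-culture.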 As to conditions: primary human HUVEC with PBMC; actives raise or lower the signal. A digest of the protocol: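 TNFa was quantified by ELISA in LPS-activated co-cultures of human endothelial cells and PBMC, 24 h post-dosing. Both increases and decreases versus DMSO were fitted.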

Read-out in assay [13]: Vascular cell adhesion molecule 1 (VCAM1), VCAM1 (gene 7412)
Nature of the assay: BSK_LPS_VCAM1: BioMAP Diversity Plus: LPS Assay for Vascular cell adhesion molecule 1 (VCAM1) Biomarker Activity (AID 2283086). As to conditions: primary human HUVEC with PBMC; actives raise or lower the signal. The method, boiled down: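 VCAM-1 quantified by ELISA in an LPS-activated co-culture of human endothelial cells and peripheral blood mononuclear cells, read 24 h post-treatment. Fitted in both directions versus DMSO; parallel SRB staining flags overt cytotoxicity.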

Read-out in assay [14]: CD40, CD40 (gene 958)
The assay is described as follows: BSK_SAg_CD40: BioMAP Diversity Plus: SAg Assay for CD40 Biomarker Activity (AID 2283088). As to conditions: primary human HUVEC with PBMC; actives raise or lower the signal. A digest of the protocol:
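Human umbilical vein endothelial cells co-cultured with PBMC; CD40 levels measured by ELISA with fluorescence read-out 24 h after chemical dosing. Gain or loss of signal fitted bidirectionally against DMSO baseline.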

Read-out in assay [15]: CD69, CD69 (gene 969)
Nature of the assay: BSK_SAg_CD69: BioMAP Diversity Plus: SAg Assay for CD69 Biomarker Activity (AID 2283089).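 For AC50: cell surface CD69 protein quantified by ELISA with fluorescence detection.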 The conditions noted are these: primary human HUVEC with PBMC; actives raise or lower the signal. The method, boiled down:
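HUVEC co-cultured with PBMC were dosed with chemical, and CD69 was measured by ELISA with fluorescence read-out 24 h later. Bidirectional curve fitting used DMSO as negative control and activity baseline.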

Read-out in assay [16]: Monocyte Chemoattractant Protein-1 (MCP1), CCL2 (gene 6347)
The assay is described as follows: BSK_SAg_MCP1: BioMAP Diversity Plus: SAg Assay for Monocyte Chemoattractant Protein-1 (MCP1) Biomarker Activity (AID 2283090). The conditions noted are these: primary human HUVEC with PBMC; actives raise or lower the signal. The method, boiled down: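 Values derive from bidirectional fitting of ELISA-measured MCP1 against DMSO controls. Readings were taken 24 h after dosing human vascular endothelial cells co-cultured with peripheral blood mononuclear cells under superantigen stimulation.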

Read-out in assay [17]: E-selectin (Homo sapiens) (UniProt P16581)
Nature of the assay: BSK_SAg_Eselectin: BioMAP Diversity Plus: SAg Assay for Eselectin Biomarker Activity (AID 2283091). The conditions noted are these: primary human HUVEC with PBMC; actives raise or lower the signal. The method, boiled down: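 HUVEC co-cultured with PBMC, compound dosed then read at 24 h; E-selectin measured by ELISA. Activity fitted bidirectionally against DMSO as negative control and baseline.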

Read-out in assay [18]: CD38, CD38 (gene 952)
Nature of the assay: BSK_SAg_CD38: BioMAP Diversity Plus: SAg Assay for CD38 Biomarker Activity (AID 2283087). The conditions noted are these: primary human HUVEC with PBMC; actives raise or lower the signal. A digest of the protocol: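 CD38 quantified by ELISA (fluorescence) in a superantigen-activated endothelial cell–PBMC co-culture at 24 h post-dose. Activity fitted in both directions relative to DMSO; parallel SRB and Alamar Blue cytotoxicity read-outs.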

Read-out in assay [19]: CD40, CD40 (gene 958)
Nature of the assay: BSK_LPS_CD40: BioMAP Diversity Plus: LPS Assay for CD40 Biomarker Activity (AID 2283076). The conditions noted are these: primary human HUVEC with PBMC; actives raise or lower the signal. The method, boiled down:
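Primary human umbilical vein endothelial cells co-cultured with peripheral blood mononuclear cells, LPS-stimulated, were dosed with chemical and read 24 h later. CD40 levels were measured by ELISA and fitted bidirectionally against DMSO as negative control and baseline.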

Chain of E-selectin (Homo sapiens) (P16581 whole entry, looked up): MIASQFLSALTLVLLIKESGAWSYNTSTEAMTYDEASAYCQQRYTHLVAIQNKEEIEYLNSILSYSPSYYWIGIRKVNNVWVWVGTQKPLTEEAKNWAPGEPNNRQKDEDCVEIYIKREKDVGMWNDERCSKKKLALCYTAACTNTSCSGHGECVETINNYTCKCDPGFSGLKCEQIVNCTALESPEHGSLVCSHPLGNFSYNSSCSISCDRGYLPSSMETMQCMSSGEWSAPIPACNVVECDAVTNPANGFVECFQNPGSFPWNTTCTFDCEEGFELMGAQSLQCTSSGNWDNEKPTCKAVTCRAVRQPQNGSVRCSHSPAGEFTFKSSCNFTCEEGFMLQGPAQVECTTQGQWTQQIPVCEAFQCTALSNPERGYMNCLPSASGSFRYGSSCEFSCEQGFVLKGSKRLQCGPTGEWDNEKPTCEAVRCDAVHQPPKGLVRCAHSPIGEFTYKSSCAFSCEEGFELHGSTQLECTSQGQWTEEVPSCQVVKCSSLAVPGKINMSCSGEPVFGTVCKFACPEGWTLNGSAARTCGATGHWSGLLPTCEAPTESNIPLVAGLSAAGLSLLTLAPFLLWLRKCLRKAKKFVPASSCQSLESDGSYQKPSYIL
Chain of Tumor necrosis factor (Homo sapiens) (P01375 whole entry, looked up): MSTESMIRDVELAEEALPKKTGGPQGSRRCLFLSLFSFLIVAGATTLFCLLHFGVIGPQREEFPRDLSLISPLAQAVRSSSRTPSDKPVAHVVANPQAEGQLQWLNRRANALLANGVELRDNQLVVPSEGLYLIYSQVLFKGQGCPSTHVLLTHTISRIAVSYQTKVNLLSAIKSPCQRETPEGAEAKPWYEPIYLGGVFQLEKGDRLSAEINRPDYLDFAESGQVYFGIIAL

For `CCOC(=O)O[C@H](C)OC(=O)c1ccc2c(c1)cc(C(=O)NC1CCN(C(C)C)CC1)n2Cc1cc(-c2ccc(Cl)s2)on1`, the AC50 in assay [1] is 5.86 µM (active); in [2], 8.39 µM (active); in assay [3], 8.14 µM (active); in assay [4] it was 10.4 µM (active); in assay [5] it was 6.76 µM (active); in [6], 5.61 µM (active). Moreover, the concentration at half-maximal activity (AC50) in [7] is 6.55 µM (active); in assay [8], 8.72 µM (active); in assay [9], 7.65 µM (active); in assay [10], 6.43 µM (active); in assay [11], 10.9 µM (active); in [12], 10.1 µM (active). Moreover, the AC50 in [13] was 6.25 µM (active); in assay [14], 6.99 µM (active); in [15], 6.44 µM (active); in assay [16], 7.11 µM (active); in [17], 8.76 µM (active).

Take `CCCCCCCCN(C)CCCCCCCC`: the result in [1], in assay [2], in assay [3], in assay [4], in assay [5] and in [6] was inactive. For the same compound, the outcome in [7], in [8], in assay [9], in assay [10], in assay [11] and in assay [12] was inactive. Besides, the result in assay [13], in [18], in assay [14], in assay [15], in assay [16] and in assay [17] was inactive.

In the case of `CN1C(=O)N(c2ccccc2Br)Cc2cnc(Nc3ccc4c(c3)OCC(CO)O4)nc21` (stereo not given), the AC50 in assay [1] was 31 µM (active); in assay [2] it was 6.07 µM (active); in assay [3] it was 12.4 µM (active); in [19] it was 7.42 µM (active); in assay [4] it was 7.07 µM (active); in assay [5] it was 6.07 µM (active). The AC50 was 4.68 µM (active) in [6]; 9.1 µM (active) in assay [7]; 5.19 µM (active) in assay [8]; 3.63 µM (active) in [9]; 9.88 µM (active) in [10]; 3.52 µM (active) in assay [11]. In addition, the AC50 in assay [12] is 3.14 µM (active); in [13], 7.92 µM (active); in [14], 2.19 µM (active); in assay [15] it was 2.08 µM (active); in assay [16], 1.9 µM (active); in assay [17] it was 1.37 µM (active).

Turning to `CC(=O)N1CCN(c2ccc(OC[C@H]3CO[C@](Cn4ccnc4)(c4ccc(Cl)cc4Cl)O3)cc2)CC1`, the result in assay [1] and in assay [9] was inactive. Besides, the AC50 in assay [2] is 29.8 µM (active); in assay [3], 30.8 µM (active); in assay [4], 32.2 µM (active); in assay [5] it was 29.9 µM (active); in [6], 20 µM (active); in assay [7], 35.6 µM (active). In addition, the concentration at half-maximal activity (AC50) in assay [8] is 31 µM (active); in assay [11] it was 33 µM (active); in assay [12], 36.7 µM (active); in assay [13] it was 28.1 µM (active); in assay [18], 27.4 µM (active); in [14], 24.1 µM (active). In addition, the AC50 in assay [15] was 25.4 µM (active); in assay [16], 30.1 µM (active); in [17], 32.4 µM (active).
